Assay results: the supplement of paper PMC6607015
Where a name gives a salt, the structure may show the parent alone.

How the values were obtained:
Conditions in all cases: compound concentration in added solution (µM; 5 µl added to 20 µl cells): 10; 18 h
[1] = system: A431; assay: LBPA endosome anti-LBPA integrated intensity (sum per cell), Z-score; higher = more LBPA staining
Procedure, shortened: (§1)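 After 18 h on 5 µl of 10 µM compound solution in duplicate 384-well imaging plates, HeLa MZ or A431 cells, seeded at 3,500 per well in 20 µl, were fixed with 4% PFA. They were then labelled with 6C4 anti-LBPA antibody, filipin, propidium iodide and CellTracker green, and four 20× fields were recorded per well. Integrated LBPA or filipin intensity per cell, whole-cell or within LBPA endosomes, came from MetaXpress segmentation and was normalised to Z-scores in AcuityXpress.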

[2] = system: HeLa MZ; assay: as above
Procedure, shortened: as §1

[3] = system: A431; assay: whole-cell filipin (free cholesterol) integrated intensity, Z-score; higher = more cholesterol staining
Procedure, shortened: as §1

[4] = system: HeLa MZ; assay: as above
Procedure, shortened: as §1

[5] = system: A431; assay: filipin (cholesterol) integrated intensity within LBPA endosomes, Z-score; higher = more cholesterol in LBPA endosomes
Procedure, shortened: as §1

[6] = system: HeLa MZ; assay: as above
Procedure, shortened: as §1

Row | Structure (SMILES) | LBPA endosome anti-LBPA integrated intensity (z-score) [1] | LBPA endosome anti-LBPA integrated intensity (z-score) [2] | whole-cell filipin (z-score) [3] | whole-cell filipin (z-score) [4] | filipin (z-score) [5] | filipin (z-score) [6]
1 | Cc1cn([C@H]2C[C@H](N=[N+]=[N-])[C@@H](CO)O2)c(=O)[nH]c1=O [Zidovudine, AZT] | -0.815 | -0.853 | -0.904 | 0.114 | -0.643 | -0.555
2 | CC(C(O)c1ccc(O)cc1)N1CCC(Cc2ccccc2)CC1 (configuration not stated) [Ifenprodil tartrate] | 0.387 | -0.296 | 0.502 | 0.445 | 0.406 | 0.378
3 | CCc1c2c(nc3ccc(OC(=O)N4CCC(N5CCCCC5)CC4)cc13)-c1cc3c(c(=O)n1C2)COC(=O)[C@]3(O)CC [Irinotecan Hydrochloride] | 0.102 | 3.21 | 3.24 | 3.96 | 0.0471 | -0.0232
4 | CC(=O)OCC(=O)[C@@]12OC3(CCCC3)O[C@@H]1C[C@H]1[C@@H]3CCC4=CC(=O)C=C[C@]4(C)[C@@]3(F)[C@@H](O)C[C@@]12C [Amcinonide] | -0.0445 | 0.215 | 0.476 | 0.977 | -0.0127 | 0.16
5 | NS(=O)(=O)c1cc2c(cc1C(F)(F)F)NC(Cc1ccccc1)NS2(=O)=O (configuration not stated) [Bendroflumethiazide] | -0.595 | -0.755 | -0.332 | -0.0234 | -0.529 | -0.486
6 | COCCCC/C(=N\OCCN)c1ccc(C(F)(F)F)cc1 [Fluvoxamine maleate] | 0.482 | 2.11 | 1.69 | 0.282 | 0.839 | 0.935
7 | CC(=O)O[C@H]1C[C@@]2(C)[C@@H](C[C@@H](O)[C@H]3[C@@]4(C)CC[C@@H](O)[C@@H](C)[C@@H]4CC[C@@]32C)/C1=C(\CCC=C(C)C)C(=O)O [Fusidic acid sodium salt] | -0.322 | 0.503 | -0.581 | 0.0569 | -0.49 | -0.416
8 | O=C(c1ccc(OCCN2CCCCC2)cc1)c1c(-c2ccc(O)cc2)sc2cc(O)ccc12 [Raloxifene hydrochloride] | 2.74 | 1.35 | 1.48 | 2.28 | 3.61 | 5.61
9 | CO[C@H]1/C=C/O[C@@]2(C)Oc3c(C)c(O)c4c(O)c(c5c(nc6cc(C)ccn65)c4c3C2=O)NC(=O)/C(C)=C\C=C\[C@H](C)[C@H](O)[C@@H](C)[C@@H](O)[C@@H](C)[C@H](OC(C)=O)[C@@H]1C [Rifaximin] | -0.465 | -0.154 | 0.151 | 0.344 | -0.307 | -0.143
10 | CCN(CC)C(=O)c1ccc(O)c(OC)c1 [Ethamivan] | -0.477 | -0.0996 | -0.452 | 0.274 | -0.43 | -0.268
11 | CN1CCC(=C2c3ccccc3Sc3ccccc32)CC1 [Pimethixene maleate] | 2.35 | 1.97 | 0.776 | -0.782 | 1.82 | 0.962
12 | NCCCC(O)(P(=O)(O)O)P(=O)(O)O [Alendronate sodium] | -0.662 | -1.69 | -0.705 | -0.128 | -0.56 | -0.588
13 | C[C@@](Cc1ccc(O)c(O)c1)(NN)C(=O)O [Carbidopa] | -0.613 | -0.537 | -0.771 | -0.705 | -0.551 | -0.634
14 | Nc1ccc(S(=O)(=O)Nc2ccnn2-c2ccccc2)cc1 [Sulfaphenazole] | -0.541 | -1.02 | -0.89 | -1.05 | -0.533 | -0.671
15 | Nc1nc(O)c2ncn(CCC(CO)CO)c2n1 [Penciclovir] | -0.596 | -1.08 | -0.223 | 0.234 | -0.512 | -0.438
16 | CCCC(=O)Nc1ncnc2c1ncn2[C@@H]1O[C@@H]2COP(=O)(O)O[C@H]2[C@H]1OC(=O)CCC [Bucladesine sodium salt] | -0.466 | -0.34 | -0.132 | 0.0614 | -0.405 | -0.372
17 | NCCC[C@H](N)CC(=O)N[C@H]1CNC(=O)[C@H]([C@H]2C[C@H](O)NC(N)=N2)NC(=O)/C(=C/NC(N)=O)NC(=O)[C@H](CO)NC(=O)[C@H](CO)NC1=O [Viomycin sulfate] | -0.57 | -1.06 | -0.305 | -0.46 | -0.563 | -0.474
18 | CC(C)(C)NCC(O)c1ccc(O)c(CO)c1 (configuration not stated) [Salbutamol] | -0.288 | -0.311 | 0.022 | -0.307 | -0.535 | -0.499
19 | NCCCCCC(=O)O [Aminocaproic acid] | -0.515 | -0.605 | -0.556 | -0.716 | -0.511 | -0.479
20 | O=c1[nH]c(=O)n([C@H]2C[C@H](O)[C@@H](CO)O2)cc1I [Idoxuridine] | -0.506 | 0.506 | -0.368 | 0.357 | -0.479 | -0.063
21 | CC(C)NC[C@@H](O)COc1cccc2ccccc12 [(R)-Propranolol hydrochloride] | 0.16 | 1.45 | 0.468 | -0.0727 | 0.133 | 0.265
22 | CN1CCCCC1CCN1c2ccccc2Sc2ccc([S+](C)[O-])cc21 (configuration not stated) [Mesoridazine besylate] | 0.975 | 2.18 | 0.066 | 0.244 | 0.618 | 1.37
23 | CN(C)c1nc(N(C)C)nc(N(C)C)n1 [Altretamine] | -0.54 | -1.33 | -0.283 | -0.6 | -0.517 | -0.671
24 | CN1CCN2c3ccccc3Cc3ccccc3C2C1 (configuration not stated) [Mianserine hydrochloride] | 1.6 | 1.07 | 1.17 | 0.96 | 1.16 | 1.54

Row | Structure (SMILES) | LBPA endosome anti-LBPA integrated intensity (z-score) [1] | LBPA endosome anti-LBPA integrated intensity (z-score) [2] | whole-cell filipin (z-score) [3] | whole-cell filipin (z-score) [4] | filipin (z-score) [5] | filipin (z-score) [6]
25 | Cc1ncc([N+](=O)[O-])n1CC(C)O (configuration not stated) [Secnidazole] | -0.291 | -0.288 | -0.203 | -0.327 | -0.374 | -0.579
26 | CN(C)[C@@H]1C(O)=C(C(N)=O)C(=O)[C@@]2(O)C(O)=C3C(=O)c4c(O)cccc4[C@@](C)(O)[C@H]3[C@H](O)[C@@H]12 [Oxytetracycline dihydrate] | -0.525 | -0.93 | -0.872 | -0.703 | -0.537 | -0.753
27 | CN1CCN(c2c(F)cc3c(=O)c(C(=O)O)cn(CCF)c3c2F)CC1 [Fleroxacin] | -0.492 | -0.0484 | -0.0639 | 0.23 | -0.354 | -0.239
28 | CC(=O)[C@H]1CC[C@H]2[C@@H]3CC=C4C[C@@H](O)CC[C@]4(C)[C@H]3CC[C@]12C [Pregnenolone] | 2.84 | 2.65 | 1.33 | 1.33 | 2.1 | 1.2
29 | Nc1ccc(C(=O)O)c(O)c1 [4-aminosalicylic acid] | -0.488 | -0.439 | -0.159 | -0.434 | -0.444 | -0.569
30 | Cc1ncc(CO)c(CO)c1O [Pyridoxine hydrochloride] | -0.469 | -0.56 | -0.385 | -0.528 | -0.475 | -0.596
31 | O=C1CN(/N=C/c2ccc(-c3ccc([N+](=O)[O-])cc3)o2)C(=O)N1 [Dantrolene sodium salt] | -0.554 | -0.147 | -1.1 | -0.944 | -0.655 | -0.686
32 | O=P(O)(O)C(Cl)(Cl)P(=O)(O)O [Clodronate] | -0.576 | -0.865 | -0.177 | -0.446 | -0.541 | -0.434
33 | N=C(N)NCc1cccc(I)c1 [Iobenguane sulfate] | -0.605 | -1.1 | -0.881 | -0.23 | -0.54 | -0.449
34 | CN(C)CCCN1c2ccccc2CCc2ccc(Cl)cc21 [Clomipramine hydrochloride] | 3.59 | 1.91 | 1.1 | -0.141 | 2.35 | 1.89
35 | CC(=O)Oc1cccc2c1C(=O)c1c(OC(C)=O)cc(C(=O)O)cc1C2=O [Diacerein] | -0.503 | -0.299 | -0.484 | 0.525 | -0.459 | -0.327
36 | NC(=O)c1ccc[n+]([C@@H]2O[C@H](COP(=O)([O-])OP(=O)(O)OC[C@H]3O[C@@H](n4cnc5c(N)ncnc54)[C@H](O)[C@@H]3O)[C@@H](O)[C@H]2O)c1 [Nadide] | -0.373 | -0.766 | -0.714 | -0.46 | -0.413 | -0.768
37 | CCCN[C@H]1CCc2nc(N)sc2C1 [Pramipexole] | -0.166 | 0.761 | 0.197 | 0.182 | -0.247 | -0.149
38 | CN(C)C(=N)NC(=N)N [Metformin hydrochloride] | -0.525 | -0.838 | -0.902 | -0.3 | -0.437 | -0.498
39 | c1ccc(C2CN3CCSC3=N2)cc1 (configuration not stated) [Tetramisole hydrochloride] | -0.644 | 0.538 | -0.603 | -0.217 | -0.702 | -0.156
40 | CC1(C)S[C@@H]2[C@H](NC(=O)[C@H](N)c3ccccc3)C(=O)N2[C@H]1C(=O)OC1OC(=O)c2ccccc21 (some centres not stated) [Talampicillin hydrochloride] | -0.446 | 0.322 | -0.121 | 0.482 | -0.392 | -0.35
41 | CN1C2CCCC1CC(NC(=O)c1nn(C)c3ccccc13)C2 (configuration not stated) [Granisetron] | 0.179 | 1.05 | 0.826 | 0.449 | -0.132 | 0.382
42 | CCCCNC(=O)NS(=O)(=O)c1ccc(C)cc1 [Tolbutamide] | -0.288 | 0.292 | -0.409 | -0.426 | -0.47 | -0.503
43 | CN(C/C=C/c1ccccc1)Cc1cccc2ccccc12 [Naftifine hydrochloride] | -0.115 | -0.525 | 0.224 | -0.277 | -0.136 | -0.339
44 | CCCCN(CCCC)CCCOC(=O)c1ccc(N)cc1 [Butacaine] | 1.72 | 1.93 | -0.324 | -0.451 | 0.0505 | 0.307
45 | C[N+](C)(C)CCCCCC[N+](C)(C)C [Hexamethonium dibromide dihydrate] | -0.482 | -1.09 | -0.483 | -0.775 | -0.514 | -0.624
46 | CC12CC3CC(C)(C1)CC(N)(C3)C2 [Memantine Hydrochloride] | -0.449 | 0.231 | 0.233 | 0.438 | -0.349 | -0.0275
47 | CC(=O)OCC(=O)NCCCOc1cccc(CN2CCCCC2)c1 [Roxatidine Acetate HCl] | -0.585 | -0.0177 | -0.731 | -0.282 | -0.524 | -0.38
